The results in this text go back to PubChem BioAssay.

The inhibition is the drop in the measured response relative to a control, in per cent.

Unmarked numbers belong to inactive results. No rule for the calls is given here.

The assay deals with Pantothenate synthetase (Mycobacterium tuberculosis (strain ATCC 25618 / H37Rv)) (UniProt P9WIL5). The assay is described as follows: Coupled enzyme confirmation of inhibitors against recombinant Mtb PanC (AID 375).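 Also: 0% = full reaction with vehicle and 100% = no enzyme background.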 The following applies: coupled enzyme assay; at 10 µM, active compounds read high.
Sequence of Pantothenate synthetase (Mycobacterium tuberculosis (strain ATCC 25618 / H37Rv)) (P9WIL5 whole entry, looked up): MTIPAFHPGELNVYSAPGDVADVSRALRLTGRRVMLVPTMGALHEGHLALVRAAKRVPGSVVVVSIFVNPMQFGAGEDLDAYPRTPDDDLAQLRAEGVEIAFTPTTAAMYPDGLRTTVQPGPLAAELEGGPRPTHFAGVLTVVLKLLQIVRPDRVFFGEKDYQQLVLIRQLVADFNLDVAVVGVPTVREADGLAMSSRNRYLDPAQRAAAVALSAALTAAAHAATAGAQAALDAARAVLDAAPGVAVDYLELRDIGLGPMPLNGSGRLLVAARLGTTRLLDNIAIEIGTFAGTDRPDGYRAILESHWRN
For `Cc1ccc(C(=O)Nc2c(C(=O)N3CCOCC3)cnn2-c2ccccc2)cc1`, the inhibition is 0%.

Take `CCOc1ccc(C(c2nnnn2Cc2ccccc2)N2CCN(C(=O)c3ccco3)CC2)cc1` (stereo not given): the inhibition was 2%.

As to `COc1ccccc1N1CCN(C(=O)C2CC=CCC2C(=O)O)CC1` (stereo not given), the inhibition is 14%.

For the compound `COc1cccc(Oc2cnc(N)nc2-c2ccc(OC)cc2O)c1`, the inhibition is 2%.

With `COC(=O)C(NC(C)=O)(Nc1ccccn1)C(F)(F)F` (stereo not given), the inhibition was 1%.

For `CC1CCN(S(=O)(=O)c2ccc3[nH]c(=O)cc(C(=O)O)c3c2)CC1`, the inhibition is 0%.

For `Oc1ccc(C=Nc2cccc3ncccc23)c(O)c1`, the inhibition is 2%.

Regarding `Cc1cc(=O)oc2c1ccc1oc(/C(=N/O)c3ccccc3)c(C)c12`, the inhibition was 0%.

In the case of `COc1cccc(Cn2c(Oc3ccccc3)nc3c2c(=O)n(C)c(=O)n3C)c1`, the inhibition was 0%.

Consider `COc1cccc(C2=NOC(C(=O)N3CCc4ccccc4C3)C2)c1` (stereo not given), for which the inhibition is 0%.

In the case of `CCn1c(=N)n(CC(=O)C23CC4CC(CC(C4)C2)C3)c2ccccc21`, the inhibition is 0%.

As for `COc1cccc(-n2c(SCC(=O)Nc3cc(C)on3)nc3c([nH]c4ccccc43)c2=O)c1`, the inhibition was 2%.

Turning to `O=C(CCNS(=O)(=O)c1cccc2nsnc12)Nc1ccc2c(c1)OCCO2`, the inhibition was 0%.

Consider `CCOC(=O)c1ccc(N2C(=O)CC(Sc3nnc(C)s3)C2=O)cc1` (stereo not given), for which the inhibition was 0%.

Turning to `CC(C)(C)C(=O)Oc1cc(N)n(S(=O)(=O)c2ccccc2)n1`, the inhibition was 0%.

For `CCOC(=O)c1c(C)[nH]c(C(=O)Cn2c(=O)oc3ccccc32)c1C`, the inhibition is 4%.

As to `Cc1ccc(-c2cc(C(=O)O)n[nH]2)o1`, the inhibition was 0%.

As for `O=C(NC1CCCCC1)C1CC(O)CN1C(=O)OCc1ccccc1` (stereo not given), the inhibition is 0%.

In the case of `Cc1nc2ncnn2c(N2CCC(C(=O)NC3CCCC3)CC2)c1Cc1ccccc1`, the inhibition was 1%.

As to `COc1cccc(-c2csc(N3CCN(CC(=O)Nc4ccc5c(c4)OCO5)CC3)n2)c1`, the inhibition was 0%.

As to `CN(C)C(=O)N1CCC(C(=O)NC2CCCCCCC2)CC1`, the inhibition was 0%.

Take `c1ccc2c(SCc3cn4cccnc4n3)ncnc2c1`: the inhibition is 2%.

Take `COc1ccc(C)cc1C(=O)CCC(=O)Nc1ccccc1N1CCOCC1`: the inhibition was 2%.

With `O=C(C1CCN(c2nnc(-n3cccc3)s2)CC1)N1CCN(Cc2ccc3c(c2)OCO3)CC1`, the inhibition was 10%.

For the compound `O=C1CC(c2cccc(Cl)c2)CC(O)=C1C=NCCCO` (stereo not given), the inhibition was 9%.

Consider `Cc1cccc(-n2ncc3c(NCc4cccs4)ncnc32)c1`, for which the inhibition is 0%.

On to `COc1ccc(-n2nc(C(=O)Nc3ccc4c(c3)OCO4)c3c4ccccc4n(C)c3c2=O)cc1`, for which the inhibition was 2%.

On to `Fc1ccccc1Cn1nnc2c(-n3ccnc3)ncnc21`, for which the inhibition was 0%.

Regarding `COc1c(C(=O)Nc2c(C)n(C)n(-c3ccccc3)c2=O)ccc2ccccc12`, the inhibition was 0%.

`O=C1c2ccccc2C(=O)N1c1cccc(-c2nc3ccccc3o2)c1`: the inhibition was 7%.

`CCOC(=O)N1CCN(C(=O)CN(C2CCCCC2)S(=O)(=O)c2ccc(F)cc2)CC1`: the inhibition was 0%.

For the compound `Oc1ccc2cccnc2c1`, the inhibition was 7%.

As for `COc1ccc2c(=O)c3c(=O)n(Cc4ccco4)c(-c4cc(OC)c(OC)c(OC)c4)nc3oc2c1`, the inhibition is 5%.

Take `Cc1cccc(NC(=O)CCn2ccnc2C)c1`: the inhibition was 0%.

Regarding `O=C(NCC1CCCO1)c1cc(-c2ccncc2)nc2ccc(S(=O)(=O)N3CCOCC3)cc12` (stereo not given), the inhibition was 0%.

For the compound `O=C(CN1C(=O)c2ccccc2C1=O)Nc1ccccc1C(=O)N1CCCC1`, the inhibition is 1%.

For `Cc1cc(C)c(NC(=O)C2CCCN2CCO)c(C)c1` (stereo not given), the inhibition was 0%.

For `C=CCn1c(C)cc(C(=O)CSc2nc3ccccc3o2)c1C`, the inhibition is 9%.

Consider `FC(F)(F)c1cc(-c2ccco2)nc(NCc2ccco2)n1`, for which the inhibition is 0%.

Consider `O=C1NC(c2cccs2)Nc2ccccc21` (stereo not given), for which the inhibition is 0%.
